In PubChem BioAssay (NCATS) one finds Potency and outcome data, which are given here for 35 compounds.

Assay [1] addresses Tyrosine-protein kinase Yes (Homo sapiens) (UniProt P07947). In words: qHTS for small molecule inhibitors of Yes1 kinase: Primary Screen (AID 686947). Note: nearly all actives have a fitted effect of over 60% in size. Note: potency is the fitted concentration of half-maximal effect. In outline:
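ADP-Glo luminescence reports ADP formed by 4 nM Yes1 phosphorylating poly(E4Y) (0.3 mg/mL) with 0.1 mM ATP for 60 min at room temperature, following 20 min compound preincubation; normalised between DMSO wells with and without enzyme.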
Background: Quantitative high-throughput screening tests each substance at several concentrations.

Assay [2] in a line: qHTS for small molecule inhibitors of Yes1 kinase: Counter Assay (AID 686950).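 Note: no kinase present so only ADP-Glo detection of a fixed ADP amount is tested; luminescence from ADP-Glo reporting ADP in a fixed ATP and ADP mixture; series mostly up to about 77 µM.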 The procedure, abridged: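 No kinase present; 0.08 mM ATP + 0.02 mM ADP in 50 mM Tris pH 7.5, 10 mM MgCl2, 150 mM NaCl, 1 mM DTT; 20 min compound preincubation, 60 min RT, ADP-Glo luminescence, normalized to ATP/ADP (max) and ATP-only (min).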

Values joined by “and” are separate entries in the source; they are usually repeats but may differ in a detail not shown here. Equal values may be shown once. Results filed as inconclusive are left out. A call without a number means that no potency is given here. Active and inactive are the calls of the source. Calls come from the whole dose curve; as a rule, active = well fitted curve in the direction sought with a large enough effect; inconclusive = small, poorly fitted or top-dose-only effect, or another doubt; inactive = no such curve, though single readings can be large; an effect the other way counts as inactive or inconclusive.

Chain of Tyrosine-protein kinase Yes (Homo sapiens) (P07947 whole entry, looked up): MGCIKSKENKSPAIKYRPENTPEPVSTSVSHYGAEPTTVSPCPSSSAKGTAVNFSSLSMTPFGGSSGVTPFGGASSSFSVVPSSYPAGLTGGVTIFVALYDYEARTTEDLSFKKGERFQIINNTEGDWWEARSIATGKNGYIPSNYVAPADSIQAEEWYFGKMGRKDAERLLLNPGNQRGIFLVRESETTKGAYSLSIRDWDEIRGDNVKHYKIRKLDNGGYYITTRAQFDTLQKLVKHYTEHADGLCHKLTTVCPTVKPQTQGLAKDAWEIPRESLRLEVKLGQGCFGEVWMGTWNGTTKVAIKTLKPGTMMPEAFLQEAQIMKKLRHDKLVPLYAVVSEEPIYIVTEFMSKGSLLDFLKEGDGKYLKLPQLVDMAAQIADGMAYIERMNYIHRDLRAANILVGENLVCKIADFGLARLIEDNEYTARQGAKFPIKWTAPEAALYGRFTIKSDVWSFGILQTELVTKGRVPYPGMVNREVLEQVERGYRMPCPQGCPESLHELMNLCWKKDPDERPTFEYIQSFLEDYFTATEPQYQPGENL

In the case of `Cc1nnc(-c2cccc(-c3ccc(C(=O)NCC4CC4)cc3)c2)o1`, in assay [1], the Potency result was “inactive”. In addition, the compound was classed as inactive in assay [2].
As to `CN(C)CCNC(=O)Nc1ccc(N(C)c2ccnc(Nc3ccc(CS(C)(=O)=O)cc3)n2)cc1`, the Potency in assay [1] is 7.33 µM (active). Besides, the outcome in assay [2] was inactive.
With `CN1CCN(Cc2ccc(-c3cc4ncnc(Nc5ccc(OCc6cccc(F)c6)c(Cl)c5)c4s3)o2)CC1`, the Potency in assay [1] is 0.823 µM (active). In assay [2], the call was inactive.
As for `Fc1ccc(-c2nn3ncccc3c2-c2ccnc(Nc3ccc4c(c3)OCCO4)n2)cc1`, the Potency in assay [1] is 0.0654 µM (active). In assay [2], the call was inactive.
Consider `CCc1cccc(NC(=O)Nc2ccc(Oc3ccc4nc(NC(=O)OC)[nH]c4c3)cc2)c1`, for which the Potency result in assay [1] is “inactive”. Besides, the call in assay [2] was inactive.
On to `CC1=C(C(=O)Nc2ccc3[nH]ncc3c2)C(c2ccc(Cl)c(Cl)c2)CC(=O)N1` (stereo not given), for which the Potency in assay [1] was 2.92 µM (active). Also, the call in assay [2] was inactive.
The corresponding values for `CCN1CCC(CC(=O)Nc2n[nH]c3nc(-c4cccs4)c(Br)cc23)CC1` are 26 µM (active) and “inactive”.
On to `CNC(=O)c1sc(-n2cnc3cc(OC)c(OC)cc32)cc1OCc1ccccc1C(F)(F)F`, for which the Potency in assay [1] was 18.4 µM (active). In addition, the outcome in assay [2] was inactive.
With `O=S1CCN(Cc2ccc(-c3ccc4ncnc(Nc5ccc(OCc6cccc(F)c6)c(Cl)c5)c4c3)o2)CC1`, in assay [1], the Potency is 2.07 µM (active). For the same compound, the compound was classed as inactive in assay [2].
Take `CC(C)c1ccc2c(N=Nc3ccc(S(N)(=O)=O)cc3)c(O)[nH]c2c1`: the Potency entry in assay [1] was “inactive”. Also, the call in assay [2] was inactive.
With `COc1ccc(-c2cc(-c3cn[nH]c3-c3ccccn3)ccn2)cc1`, the Potency in assay [1] is 14.6 µM (active). In addition, in assay [2], the call was inactive.
For `O=C1NC(=O)C(N2CCc3ccccc32)=C1c1ccc(Cl)cc1`, the Potency result in assay [1] was “inactive”. Further, the compound was classed as inactive in assay [2].
As to `CCn1c(-c2nonc2N)nc2c(C#CC(C)(C)O)nc(OCCNC)cc21`, the Potency in assay [1] was 8.23 µM (active). Moreover, in assay [2], the call was inactive.
For `COc1cc(Nc2nccc(Nc3ccc4c(C)[nH]nc4c3)n2)cc(OC)c1OC`, the Potency in assay [1] was 0.0923 µM (active). Also, in assay [2], the result was inactive.
Take `CN(C)C(=O)OC1CNC(C#Cc2cc3ncnc(Nc4ccc(OCc5cccc(F)c5)c(Cl)c4)c3s2)C1` (stereo not given): the Potency in assay [1] is 8.23 µM (active) and 7.33 µM (active). For the same compound, in assay [2], the outcome was inactive.
Take `COc1cc2c(cc1Nc1nc(Nc3cccc(F)c3C(N)=O)c3cc[nH]c3n1)N(C(=O)CN1CCN(C(C)C)CC1)CC2`: the Potency result in assay [1] was “inactive”. In assay [2], the result was inactive.
In the case of `CS(=O)(=O)Nc1ccc(-c2cc(-c3ccccc3)cc(C(N)=O)c2N)cc1`, the Potency in assay [1] was 13 µM (active). Besides, the result in assay [2] was inactive.
Regarding `COc1cc2ncn(-c3cc(OCCc4ccccc4)c(C(N)=O)s3)c2cc1OC`, the Potency entry in assay [1] is “inactive”. The compound was classed as inactive in assay [2].
As for `Cc1ccc(O)cc1Nc1ccnc2ccc(S(C)(=O)=O)cc12`, in assay [1], the Potency was 0.0021 µM (active). Besides, the result in assay [2] was inactive.
Consider `COc1ccc(-c2nn3ncccc3c2-c2ccnc(Nc3ccc4c(c3)OCCO4)n2)cc1`, for which the Potency in assay [1] is 0.0292 µM (active). Moreover, the call in assay [2] was inactive.
The corresponding values for `CS(=O)(=O)Nc1ccc(-c2ccc3c(NC(=O)C4CC4)n[nH]c3c2)cc1` are 20.7 µM (active) and “inactive”.
The corresponding values for `Oc1[nH]c2ccccc2c1C=Nc1ccc(-n2cncn2)cc1` are 9.23 µM (active) and “inactive”.
On to `CCN(CC)Cc1ccc(Nc2nccc(-c3cnn4ncccc34)n2)cc1`, for which the Potency in assay [1] is 7.33 µM (active). Besides, in assay [2], the result was inactive.
In the case of `COc1ccc(-c2nn3ncccc3c2-c2ccnc(Nc3cccc(C(F)(F)F)c3)n2)cc1`, in assay [1], the Potency is 0.582 µM (active). Further, the outcome in assay [2] was inactive.
In the case of `CS(=O)(=O)CCNCc1ccc(-c2ccc3ncnc(Nc4ccc(OCc5cccc(F)c5)c(C(F)(F)F)c4)c3c2)o1`, the Potency result in assay [1] is “inactive”. The outcome in assay [2] was inactive.
Consider `CCOc1nccc2c1nc(-c1nonc1N)n2CC`, for which, in assay [1], the Potency entry was “inactive”. In assay [2], the call was inactive.
Consider `Fc1cccc(COc2ccc(Nc3ncncc3C#Cc3ccccc3)cc2Cl)c1`, for which the Potency entry in assay [1] is “inactive”. The result in assay [2] was inactive.
Consider `COc1cccc(COc2cc(-n3cnc4ccccc43)sc2C(N)=O)c1`, for which, in assay [1], the Potency result was “inactive”. Besides, the result in assay [2] was inactive.
Regarding `COc1ccc(-c2cc3c(N)ncnc3o2)cc1`, the Potency in assay [1] is 6.54 µM (active). Also, the result in assay [2] was inactive.
For `Cc1cc(-c2ccccn2)cc(C)c1C=Cc1cncc(-c2nn[nH]n2)c1`, in that order: 2.07 µM (active) and “inactive”.
With `COc1cc(C=NNc2ncnc3c2cnn3-c2ccccc2)ccc1O`, the Potency in assay [1] is 0.292 µM (active). Moreover, the compound was called inactive in assay [2].
For `NC(=O)CCc1ccccc1Oc1nccc(-c2c(-c3ccc(F)cc3)ncn2C2CCNCC2)n1`, in assay [1], the Potency result is “inactive”. Also, the compound was classed as inactive in assay [2].
As for `c1ccc(COc2ccc(Nc3ncnc4ccc(-c5ccco5)cc34)cc2)cc1`, the Potency in assay [1] is 3.68 µM (active). Besides, the call in assay [2] was inactive.
Consider `COC(=O)Nc1nc2ccc(Oc3ccc(NC(=O)Nc4cccc(Br)c4)cc3)cc2[nH]1`, for which the Potency result in assay [1] was “inactive”. In assay [2], the result was inactive.
For `COc1cc(N2CCN(C(C)C)CC2)ccc1Nc1nc(Nc2cccc(F)c2C(=O)O)c2cc[nH]c2n1`, the Potency entry in assay [1] is “inactive”. Moreover, the compound was classed as inactive in assay [2].
